Measurements reported in PubChem BioAssay (EPA / NIEHS).
Active and inactive are the calls of the source. The calls were made as follows: active = hit-call score of the fitted dose curve at least 0.9, where 1 is the maximum; inactive = score below 0.9.

How the values were obtained:
Settings in all cases: mRNA level, 48 h; actives raise or lower the signal
[1] = read-out: Apoptosis regulator Bcl-2 (Homo sapiens) (UniProt P10415); test: LTEA_HepaRG_BCL2: Life Technologies and Expression Analysis (LTEA) Assay for Bcl-2 gene using HepaRG (AID 2283475)
How it was run: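 Differentiated HepaRG cells in serum-free induction medium were exposed for 48 h to eight half-log concentrations up to 100 uM in 0.5% DMSO, in duplicate. BCL2 mRNA was quantified by TaqMan qRT-PCR normalised to ACTB, GAPDH and POLR2A, with bidirectional fitting versus DMSO.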

[2] = read-out: Bcl-2 (BID) gene, BID (gene 637); test: LTEA_HepaRG_BID: Life Technologies and Expression Analysis (LTEA) Assay for Bcl-2 (BID) gene using HepaRG (AID 2283476)
How it was run: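 Differentiated HepaRG cells in serum-free induction medium were exposed in duplicate for 48 h to eight half-log concentrations up to 100 uM in 0.5% DMSO. BID mRNA was quantified by qRT-PCR, normalized to ACTB, GAPDH and POLR2A.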

Caspase-3 (Homo sapiens) = Caspase-3 (Homo sapiens) (UniProt P42574); test: LTEA_HepaRG_CASP3: Life Technologies and Expression Analysis (LTEA) Assay for cysteine-aspartic acid protease (CASP3) using HepaRG (AID 2283477)
Chain of Caspase-3 (Homo sapiens) (P42574 whole entry, looked up): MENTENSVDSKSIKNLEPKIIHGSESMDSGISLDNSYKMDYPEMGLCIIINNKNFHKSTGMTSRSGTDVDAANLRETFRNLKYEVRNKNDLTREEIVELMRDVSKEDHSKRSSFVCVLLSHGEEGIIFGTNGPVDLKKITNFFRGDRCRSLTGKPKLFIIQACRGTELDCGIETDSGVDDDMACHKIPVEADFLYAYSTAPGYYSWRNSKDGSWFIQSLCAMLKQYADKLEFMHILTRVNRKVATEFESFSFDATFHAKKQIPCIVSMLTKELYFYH
How it was run: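 Read-out is CASP3 mRNA level by TaqMan qRT-PCR in human HepaRG cells after 48 h chemical exposure. Eight half-log concentrations topping at 100 uM were tested in 0.5% DMSO; gain or loss was fitted relative to DMSO.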

[3] = read-out: Cytochrome P450 (CYP1A2), CYP1A2 (gene 1544); test: LTEA_HepaRG_CYP1A2: Life Technologies and Expression Analysis (LTEA) Assay for Cytochrome P450 (CYP1A2) using HepaRG (AID 2283479)
How it was run: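 CYP1A2 transcript induction or loss, quantified by Fluidigm qRT-PCR against three housekeeping genes, was fitted bidirectionally against 0.5% DMSO controls. Human HepaRG cells received eight half-log concentrations from 100 uM over 48 h.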

[4] = read-out: cysteine-aspartic acid protease (CASP8), CASP8 (gene 841); test: LTEA_HepaRG_CASP8: Life Technologies and Expression Analysis (LTEA) Assay for cysteine-aspartic acid protease (CASP8) using HepaRG (AID 2283480)
How it was run: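 HepaRG, 48 h exposure, duplicate wells; 8 conc, half-log from 100 uM, 0.5% DMSO. Serum-free induction medium. CASP8 mRNA by TaqMan qRT-PCR, norm. ACTB/GAPDH/POLR2A; gain/loss fitted vs DMSO.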

[5] = read-out: Cytochrome P450 (CYP2B6), CYP2B6 (gene 1555); test: LTEA_HepaRG_CYP2B6: Life Technologies and Expression Analysis (LTEA) Assay for Cytochrome P450 (CYP2B6) using HepaRG (AID 2283481)
How it was run: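 HepaRG cells plated 48 h, switched to serum-free induction medium, then dosed 48 h (8 points, half-log from 100 uM, 0.5% DMSO). RNA isolated; CYP2B6 expression measured by qRT-PCR; gain or loss fitted relative to DMSO.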

[6] = read-out: Cytochrome P450 2C19 (Homo sapiens) (UniProt P33261); test: LTEA_HepaRG_CYP2C19: Life Technologies and Expression Analysis (LTEA) Assay for CYP2C19 using HepaRG (AID 2283482)
How it was run: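 Transcript levels of CYP2C19 were quantified by qRT-PCR after HepaRG cells were treated for 48 hours with test chemicals up to 100 uM (eight half-log concentrations, 0.5% DMSO vehicle). Gain or loss of signal was fitted relative to DMSO.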

CYP2C9 (gene 1559) = test: LTEA_HepaRG_CYP2C9: Life Technologies and Expression Analysis (LTEA) Assay for CYP2C9 using HepaRG (AID 2283484)
How it was run: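 Cells plated 48 h, switched to serum-free induction medium, then treated in duplicate for 48 h at eight concentrations (max 100 uM, 0.5% DMSO). RNA then analysed by qRT-PCR for CYP2C9; curves fitted in both directions relative to DMSO.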

CYP2C8 (gene 1558) = test: LTEA_HepaRG_CYP2C8: Life Technologies and Expression Analysis (LTEA) Assay for CYP2C8 using HepaRG (AID 2283483)
How it was run: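 CYP2C8 mRNA induction or loss, by qRT-PCR normalized to ACTB/GAPDH/POLR2A, is read in HepaRG cells after 48 h treatment. Concentrations run from 100 uM down in half-log dilutions, with 0.5% DMSO as vehicle and baseline.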

[7] = read-out: Cytochrome P450 (CYP24A1), CYP24A1 (gene 1591); test: LTEA_HepaRG_CYP24A1: Life Technologies and Expression Analysis (LTEA) Assay for Cytochrome P450 (CYP24A1) using HepaRG (AID 2283478)
How it was run: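 HepaRG, 48 h chemical exposure, 8-pt half-log CRC from 100 uM, 0.5% DMSO vehicle, duplicates. Endpoint: CYP24A1 mRNA by Fluidigm TaqMan qRT-PCR, normalized ACTB/GAPDH/POLR2A; gain/loss fit vs DMSO.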

Chain of Cytochrome P450 2C19 (Homo sapiens) (P33261 whole entry, looked up): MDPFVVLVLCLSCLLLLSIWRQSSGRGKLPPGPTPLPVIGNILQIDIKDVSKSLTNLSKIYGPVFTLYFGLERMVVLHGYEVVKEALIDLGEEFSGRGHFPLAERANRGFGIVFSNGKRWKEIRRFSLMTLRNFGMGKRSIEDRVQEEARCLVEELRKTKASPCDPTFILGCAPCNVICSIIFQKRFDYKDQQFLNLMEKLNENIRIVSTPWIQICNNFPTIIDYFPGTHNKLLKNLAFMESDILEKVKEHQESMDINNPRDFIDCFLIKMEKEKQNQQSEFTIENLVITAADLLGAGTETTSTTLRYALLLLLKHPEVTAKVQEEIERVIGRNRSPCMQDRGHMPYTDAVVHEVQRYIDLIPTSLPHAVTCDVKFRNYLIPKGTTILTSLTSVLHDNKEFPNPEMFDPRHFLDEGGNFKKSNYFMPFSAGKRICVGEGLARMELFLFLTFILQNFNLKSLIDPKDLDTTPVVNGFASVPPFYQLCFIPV
Chain of Apoptosis regulator Bcl-2 (Homo sapiens) (P10415 whole entry, looked up): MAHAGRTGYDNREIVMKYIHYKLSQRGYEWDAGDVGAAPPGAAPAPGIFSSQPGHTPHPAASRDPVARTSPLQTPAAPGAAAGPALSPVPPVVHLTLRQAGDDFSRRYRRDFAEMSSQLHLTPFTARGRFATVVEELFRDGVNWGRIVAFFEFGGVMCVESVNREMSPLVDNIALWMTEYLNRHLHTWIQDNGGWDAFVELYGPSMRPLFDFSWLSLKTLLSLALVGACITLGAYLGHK

For `O=C(O)C(F)(F)C(F)(F)C(F)(F)C(F)(F)C(F)(F)C(F)(F)C(F)(F)C(F)(F)C(F)(F)F`, the outcome [1] was “inactive”, the AC50 [2] was 90.6 µM (active) and the AC50 (Caspase-3 (Homo sapiens)) was 82.5 µM (active). The AC50 [3] was 22.2 µM (active), the AC50 [4] was 86 µM (active) and the AC50 [5] was 80.1 µM (active). The AC50 [6] was 81.1 µM (active) and the AC50 (CYP2C9 (gene 1559)) was 74.2 µM (active).
In the case of `CCCCCCCCCc1ccc(O)cc1`, the outcome [1] was “inactive”, the outcome [2] was “inactive” and the outcome (Caspase-3 (Homo sapiens)) was “inactive”. For the same compound, the outcome [3] was “inactive”, the outcome [4] was “inactive” and the outcome [5] was “inactive”. For the same compound, the outcome [6] was “inactive”, the outcome (CYP2C8 (gene 1558)) was “inactive” and the outcome (CYP2C9 (gene 1559)) was “inactive”.
For `Cc1ccc(O)c(C)c1`, the outcome [1] was “inactive”, the outcome [2] was “inactive” and the outcome (Caspase-3 (Homo sapiens)) was “inactive”. For the same compound, the outcome [7] was “inactive”, the outcome [3] was “inactive” and the outcome [4] was “inactive”. The outcome [5] was “inactive”, the outcome [6] was “inactive” and the outcome (CYP2C9 (gene 1559)) was “inactive”.
For `CCCCCCCCCC[N+](C)(C)CCCCCCCCCC`, the outcome [1] was “inactive”, the outcome [2] was “inactive” and the AC50 (Caspase-3 (Homo sapiens)) was 75.9 µM (active). For the same compound, the outcome [3] was “inactive”, the outcome [4] was “inactive” and the outcome [5] was “inactive”. The outcome [6] was “inactive”, the outcome (CYP2C8 (gene 1558)) was “inactive” and the AC50 (CYP2C9 (gene 1559)) was 60 µM (active).
`CC(C)C(=O)OCC(C)(C)C(OC(=O)C(C)C)C(C)C` (stereo not drawn) was tested, and the outcome [1] was “inactive”, the outcome [2] was “inactive” and the outcome (Caspase-3 (Homo sapiens)) was “inactive”. For the same compound, the outcome [3] was “inactive”, the outcome [4] was “inactive” and the outcome [5] was “inactive”. For the same compound, the outcome [6] was “inactive” and the outcome (CYP2C9 (gene 1559)) was “inactive”.
For `Cc1cc2c3c(c1)C(c1ccccc1)=N[C@@H](NC(=O)c1ccncc1)C(=O)N3CC2`, the outcome [1] was “inactive”, the outcome [2] was “inactive” and the outcome (Caspase-3 (Homo sapiens)) was “inactive”. For the same compound, the AC50 [3] was 23.1 µM (active), the outcome [4] was “inactive” and the outcome [5] was “inactive”. For the same compound, the AC50 [6] was 3.58 µM (active), the outcome (CYP2C8 (gene 1558)) was “inactive” and the outcome (CYP2C9 (gene 1559)) was “inactive”.
For `Cc1cc(O)ccc1Cl`, the outcome [1] was “inactive”, the outcome [2] was “inactive” and the outcome (Caspase-3 (Homo sapiens)) was “inactive”. For the same compound, the outcome [3] was “inactive”, the outcome [4] was “inactive” and the outcome [5] was “inactive”. The outcome [6] was “inactive”, the outcome (CYP2C8 (gene 1558)) was “inactive” and the outcome (CYP2C9 (gene 1559)) was “inactive”.
`C=CC(N)=O` was tested, and the outcome [1] was “inactive”, the outcome [2] was “inactive” and the outcome (Caspase-3 (Homo sapiens)) was “inactive”. For the same compound, the outcome [3] was “inactive”, the outcome [4] was “inactive” and the outcome [5] was “inactive”. For the same compound, the outcome (CYP2C9 (gene 1559)) was “inactive”.
With `N#Cc1ccc(N(CC(N)=O)CC(F)(F)F)cc1C(F)(F)F` the outcome [1] was “inactive”, the outcome [2] was “inactive” and the outcome (Caspase-3 (Homo sapiens)) was “inactive”. The outcome [3] was “inactive”, the outcome [4] was “inactive” and the AC50 [5] was 0.159 µM (active). For the same compound, the AC50 [6] was 19.3 µM (active) and the outcome (CYP2C9 (gene 1559)) was “inactive”.
`CC#Cc1cc(C)nc(Nc2ccccc2)n1` was tested, and the outcome [1] was “inactive”, the outcome [2] was “inactive” and the outcome [7] was “inactive”. For the same compound, the AC50 [3] was 7.61 µM (active), the outcome [4] was “inactive” and the AC50 [5] was 10.3 µM (active). For the same compound, the AC50 [6] was 24.9 µM (active) and the AC50 (CYP2C9 (gene 1559)) was 19.8 µM (active).
In the case of `Cc1cc(-c2ccc(N)c(C)c2)ccc1N`, the outcome [1] was “inactive”, the outcome [2] was “inactive” and the outcome (Caspase-3 (Homo sapiens)) was “inactive”. For the same compound, the outcome [7] was “inactive”, the AC50 [3] was 37 µM (active) and the outcome [4] was “inactive”. The AC50 [5] was 9.15 µM (active), the outcome [6] was “inactive” and the outcome (CYP2C9 (gene 1559)) was “inactive”.
For `ClC1=C(Cl)[C@]2(Cl)[C@@H]3[C@H]4C[C@H]([C@@H]5O[C@H]45)[C@@H]3[C@@]1(Cl)C2(Cl)Cl`, the AC50 [1] was 9.92 µM (active), the outcome [2] was “inactive” and the outcome (Caspase-3 (Homo sapiens)) was “inactive”. For the same compound, the outcome [7] was “inactive”, the outcome [3] was “inactive” and the outcome [4] was “inactive”. The AC50 [5] was 1.01 µM (active), the AC50 [6] was 2.63 µM (active) and the outcome (CYP2C9 (gene 1559)) was “inactive”.
For `O=C(O)C(F)(F)C(F)(F)C(F)(F)C(F)(F)C(F)(F)F`, the outcome [1] was “inactive”, the outcome [2] was “inactive” and the outcome [7] was “inactive”. For the same compound, the outcome [3] was “inactive”, the outcome [4] was “inactive” and the AC50 [5] was 19.6 µM (active). For the same compound, the AC50 [6] was 5.35 µM (active), the AC50 (CYP2C8 (gene 1558)) was 8.32 µM (active) and the AC50 (CYP2C9 (gene 1559)) was 9.92 µM (active).
For `c1ccc(-c2ccccc2)cc1`, the outcome [1] was “inactive”, the outcome [2] was “inactive” and the outcome [7] was “inactive”. The outcome [3] was “inactive”, the outcome [4] was “inactive” and the outcome [5] was “inactive”. For the same compound, the outcome [6] was “inactive” and the outcome (CYP2C9 (gene 1559)) was “inactive”.
`CCC(=O)O[C@H]1CC[C@H]2[C@@H]3CCC4=CC(=O)CC[C@]4(C)[C@H]3CC[C@]12C` was tested, and the outcome [1] was “inactive”, the outcome [2] was “inactive” and the outcome (Caspase-3 (Homo sapiens)) was “inactive”. The outcome [3] was “inactive”, the outcome [4] was “inactive” and the AC50 [5] was 50 µM (active). The AC50 [6] was 3.23 µM (active), the outcome (CYP2C8 (gene 1558)) was “inactive” and the outcome (CYP2C9 (gene 1559)) was “inactive”.
